# Measurements: PubChem BioAssay (EPA / NIEHS)
# Active and inactive are the calls of the source. Rule for the calls: active = hit-call score of the fitted dose curve at least 0.9, where 1 is the maximum; inactive = score below 0.9.
# Read-out: Alpha-fetoprotein (AFP) gene, AFP (gene 174)
# Assay: LTEA_HepaRG_AFP: Life Technologies and Expression Analysis (LTEA) Assay for Alpha-fetoprotein (AFP) gene using HepaRG (AID 2283472);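 for AC50: AFP transcript by TaqMan qRT-PCR normalized to ACTB GAPDH and POLR2A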
# Conditions: mRNA level, 48 h; actives raise or lower the signal
# Experimental: It is a marker of Undifferentiated hepatocyte.Data from the assay component LTEA_HepaRG_AFP was analyzed into 1 endpoint. This assay endpoint, LTEA_HepaRG_AFP, was analyzed with bidirectional fitting relative to DMSO as the negative control and baseline of activity. Using a type of inducible reporter, measures of mRNA induction for gain or loss-of-signal activity can be used to understand regulation of transcription factor activity. To generalize the intended target to other relatable targets, this assay endpoint is annotated to the background measurement intended target family, where the subfamily is assay control.
# A total of 1060 chemcials from the ToxCast library were tested in eight-point concentration-response experiments. Cell culture and cytotoxicity assays were conducted at Thermo Fisher Scientific's Custom Services facility (Madison, WI). A single lot of human HepaRG cells (Thermo Fisher Scientific, Frederick, MD) was used for the cell culture experiments. 96-well format collagen type I coated plates of human HepaRG cells were prepared using established methods. Briefly, cryopreserved HepaRG cells were thawed, plated at a density of approximately 100,000 cells/well in HepaRG Thaw, Plate, and General Purpose media (HPRG770, Thermo Fisher Scientific), and incubated for 48 hours. 0.5% DMSO was selected as vehicle control to balance the requisite need of DMSO in HepaRG cultures to maintain differentiation (for example, baseline metabolism, proportions of hepatocytes vs. cholangiocytes), while enabling further hepatic receptor pathway activation (for example, PXR and CAR) in response to chemical exposure. 48 hours after plating, the culture medium was replaced with HepaRG Serum-Free Incudtion Media. Cells were exposed to each test chemical in duplicate and maintained in CO2 incubators for another 48 hours. Chemical plates were thawed to room temperature and 200x concentrations of treatment groups were prepared. 8-point conentration-reponse curves were made with the highest exposure at 100 uM, followed by half-log dilutions, all in 0.5% DMSO. Each test plate contained variouse controls, induction positive controls (1mM phenobarbital), cytotoxicity positive controls ([…] aflatoxin B1), vehicle controls (0.5% DMSO), and total lysis controls (0.5% DMSO). Cell morphology images were taken using an Essen IncuCyte FLR automated microscope, with six 96-well plates imaged in about 24 minutes. Images were captured and exported and JPEG files. Spent culture media was transfered to black-well plates for the LDH assay, and remaining media was sorted at -80 C for later use. Cells were treated with RLT buffer and frozen until shipped for gene expression analysis. Total RNA was isolated from the cell suspension in 75 uL of Buffer RLT (Qiagen, Germantown, MD 20874) by Quintiles/Expression Analysis (Durham, NC) using a custom isolation procedure. Total RNA from each plate well was transferred to a preamplification plate. Fluidigm's 96.96 Dynamic ArrayTM (Fluidigm, Amsterdam, the Netherlands) technology was used for gene expression analyses by quantitative reverse transcription polymerase chain reaction (qRT-PCR, performed by Quintiles/Expression Analysis, Durham, NC)89. Standard TaqManTM Assays (Applied Biosystems/ThermoFisher Scientific, Foster City, CA) were used to assess the expression of 93 genes selected based on their selectivity and sensitivity to important hepatic receptors known to be modulated by environmental chemicals; importance in human hepatocyte functionality; and hepatotoxicity. Three "housekeeping" endogenous control genes were also included and used for normalization: actin beta (ACTB), Glyceraldehyde 3 phosphate dehydrogenase (GAPDH) and RNA Polymerase II Subunit A (POLR2A). qRT-PCR was conducted according to the manufacturer's protocol.
SMILES,outcome,AC50
CCCCCCCCOC(=O)c1ccc(C(=O)OCCCCCCCC)c(C(=O)OCCCCCCCC)c1,inactive,–
O=C(Nc1ccccc1)c1ccccc1I,–,50 µM (active)
Nc1ccc([N+](=O)[O-])cc1,inactive,–
O=C(N[C@H](c1ccccc1)[C@@H]1CN2CCC1CC2)c1c(Cl)ccc(C(F)(F)F)c1Cl,–,22.8 µM (active)
CC(C)(C)C(O)(CCc1ccc(Cl)cc1)Cn1cncn1 (stereo not given),–,62.2 µM (active)
Nc1ccc(Cc2ccc(N)cc2)cc1,inactive,–
CCCCCOC(=O)c1ccccc1C(=O)OCCCCC,inactive,–
Cc1cc(N=Nc2ccccc2C)ccc1N,–,4.69 µM (active)
ClC1=C(Cl)[C@]2(Cl)[C@H]3[C@H]([C@@H]4C=C[C@H]3C4)[C@@]1(Cl)C2(Cl)Cl,–,50 µM (active)
CC(C)COC(=O)c1ccccc1C(=O)OCC(C)C,inactive,–
Oc1ccc2ccc3cccc4ccc1c2c34,inactive,–
CNC(=O)Oc1cccc2c1OC(C)(C)C2,–,9.92 µM (active)
CCN(CC)CCO,inactive,–
CCCCCCCCCCCCCN1CC(C)OC(C)C1 (stereo not given),inactive,–
O=Cc1ccco1,inactive,–
Clc1ccc(C(c2ccc(Cl)cc2)C(Cl)Cl)cc1,–,14 µM (active)
CO[C@@H]1[C@H](OC(=O)NC(=O)CCl)CC[C@]2(CO2)[C@H]1[C@@]1(C)O[C@@H]1CC=C(C)C,inactive,–
CN(C)C(=O)Nc1ccc(Cl)cc1,inactive,–
Clc1ccccc1Cl,inactive,–
CCNS(=O)(=O)C(F)(F)C(F)(F)C(F)(F)C(F)(F)C(F)(F)C(F)(F)C(F)(F)C(F)(F)F,–,65.2 µM (active)

SMILES,outcome,AC50
CCCSC(=O)N(CCC)CCC,inactive,–
OCCCl,inactive,–
C[N+](C)(C)CC1CO1 (stereo not given),inactive,–
Brc1ccc(Oc2ccccc2)cc1,inactive,–
CCCCOC(=O)c1ccccc1C(=O)OCc1ccccc1,inactive,–
Cc1ccc([N+](=O)[O-])cc1,inactive,–
CC(O)CCO (stereo not given),inactive,–
CCCCCCCCn1sccc1=O,–,79.5 µM (active)
CCCCC(CC)COC(=O)c1ccc(C(=O)OCC(CC)CCCC)c(C(=O)OCC(CC)CCCC)c1 (stereo not given),inactive,–
O=C1CCCO1,inactive,–
Oc1ccccc1Cl,inactive,–
CC(C)(C)OOC(=O)c1ccccc1,inactive,–
Nc1ccc(N=Nc2ccccc2)cc1,–,20.5 µM (active)
CN(C)c1ccc(C(=O)c2ccc(N(C)C)cc2)cc1,–,50 µM (active)
C1=Cc2cccc3cccc1c23,inactive,–
CS(=O)(=O)NC(=O)c1cc(Oc2ccc(C(F)(F)F)cc2Cl)ccc1[N+](=O)[O-],inactive,–
c1ccc(NNc2ccccc2)cc1,inactive,–
c1ccc2c(c1)-c1cccc3cccc-2c13,inactive,–
O=C(Oc1ccc(Br)cc1)N1CCN2CCC1CC2,inactive,–
Cc1ccc(N)cc1,inactive,–
